Measured values: PubChem BioAssay (NCATS)
Inconclusive results are not listed. Calls of active or inactive are those of the source. The call rests on the fitted dose curve; in most records, active means well fitted curve in the direction sought with a large enough effect; inconclusive means small, poorly fitted or top-dose-only effect, or another doubt; inactive means no such curve, though single readings can be large; an effect the other way counts as inactive or inconclusive.

Columns and labels:
C33A = test: Primary qHTS to identify gynecologic anti-cancer compounds using libraries of approved drugs and bioactive compounds (AID 1345084); conditions: Gynecologic cancer cell panel viability, ATPlite luminescence, 48 h; series mostly up to 57.5 µM; further: nearly all actives have a fitted effect of over 55% in size
Method in brief: (§1)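 Measured: luminescence after ATPlite addition (15 min, RT). Exposure: 48 h, 37 C, 5% CO2.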

CASKI = test: as above; conditions: Gynecologic cancer cell panel viability, ATPlite luminescence, 48 h; series mostly up to 57.5 µM
Method in brief: as §1

JEG-3 = test: as above; conditions: Gynecologic cancer cell panel viability, ATPlite luminescence, 48 h; series mostly up to 57.5 µM
Method in brief: as §1

PA-1 = test: as above; conditions: Gynecologic cancer cell panel viability, ATPlite luminescence, 48 h; series mostly up to 57.5 µM
Method in brief: as §1

Tov112D = test: as above; conditions: Gynecologic cancer cell panel viability, ATPlite luminescence, 48 h; series mostly up to 57.5 µM
Method in brief: as §1

Es-2 = test: as above; conditions: Gynecologic cancer cell panel viability, ATPlite luminescence, 48 h; series mostly up to 57.5 µM
Method in brief: as §1

HeLa = test: as above; conditions: Gynecologic cancer cell panel viability, ATPlite luminescence, 48 h; series mostly up to 57.5 µM
Method in brief: as §1

Hek293T = test: as above; conditions: Gynecologic cancer cell panel viability, ATPlite luminescence, 48 h, control line for the selectivity index; series mostly up to 57.5 µM
Method in brief: as §1

OV90 = test: as above; conditions: Gynecologic cancer cell panel viability, ATPlite luminescence, 48 h; series mostly up to 57.5 µM
Method in brief: as §1

Tov-21-G = test: as above; conditions: Gynecologic cancer cell panel viability, ATPlite luminescence, 48 h; series mostly up to 57.5 µM
Method in brief: as §1

SKOV3 = test: as above; conditions: Gynecologic cancer cell panel viability, ATPlite luminescence, 48 h; series mostly up to 57.5 µM
Method in brief: as §1

[1] = qHTS assay to identify inhibitors of the type 1 interferon - major histocompatibility complex class I in skeletal muscle: Counter screen cell viability and HiBit confirmation (AID 1347412); conditions: iHSKM muscle cells + IFN-b, HiBiT or CellTiter-Glo, 24 h; for Potency: HiBiT; on all read-outs here: nearly all actives have a fitted effect of over 60% in size
Method in brief: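 Human myoblast knock-in line, 4.0 ng/ml IFN-beta stimulation, 24 h compound treatment. Endpoints: HiBiT lytic luminescence (HLA-B level) and CellTiter Glo (ATP). Dosing 12 concentrations, 3-fold steps, 46 uM highest final.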

CAOV3 = test: Primary qHTS to identify gynecologic anti-cancer compounds using libraries of approved drugs and bioactive compounds (AID 1345084); conditions: Gynecologic cancer cell panel viability, ATPlite luminescence, 48 h; series mostly up to 57.5 µM; further: nearly all actives have a fitted effect of over 55% in size
Method in brief: as §1
On the % scale 0 is the no-effect control and ±100 the full control effect; potency means the concentration at half of the fitted maximal effect.

CN(C)CCCCC(=O)Nc1ccc(NC(=S)NC(=O)c2ccc(C(C)(C)C)cc2)cc1
active: Potency (PA-1) 15.8 µM
inactive: Potency (C33A) | Potency (CASKI) | Potency (JEG-3) | Potency (Tov112D)

CCCN1CCC(c2cccc(S(C)(=O)=O)c2)CC1
inactive: Potency (C33A) | Potency (Es-2) | Potency (HeLa) | Potency (Hek293T) | Potency (OV90)

CC(=O)NCC(=O)N1C2CCC1c1cc(Nc3ncc(C(F)(F)F)c(NC4CCC4)n3)ccc12 (centres undefined)
inactive: Potency (C33A) | Potency (JEG-3)
active: Potency (Es-2) 14.1 µM | Potency (Hek293T) 3.98 µM | Potency (Tov-21-G) 8.91 µM

COc1ccc2[nH]c3c(-c4cccc5ccccc45)nccc3c2c1
active: Potency (C33A) 2.82 µM | Potency (CASKI) 1.41 µM | Potency (Es-2) 1.58 µM | Potency (HeLa) 0.891 µM | Potency (PA-1) 0.891 µM | Potency (Tov112D) 1.41 µM

CC1COC(Nc2ccc3ncnc(Nc4ccc(OCc5nccs5)c(Cl)c4)c3c2)=N1 (centres undefined)
inactive: Potency (C33A) | Potency (Es-2) | Potency (HeLa) | Potency (JEG-3) | Potency (PA-1)
active: Potency (SKOV3) 15.8 µM

COc1ccc(/C=C/C(=O)O[C@@H]2[C@@H](O)[C@H](C)O[C@@H](O[C@H]3[C@@H]4C=CO[C@@H](O[C@H]5O[C@@H](CO)[C@H](O)[C@@H](O)[C@@H]5O)[C@@H]4[C@@]4(CO)O[C@@H]34)[C@@H]2OC(C)=O)cc1
inactive: Potency (C33A) | Potency (Es-2) | Potency (HeLa) | Potency (Hek293T) | Potency (JEG-3) | Potency (OV90) | Potency (PA-1) | Potency (SKOV3) | Potency (Tov-21-G) | Potency (Tov112D)

COc1cc(Br)c(Nc2nc(-c3c(C)nc4ncccn34)cs2)c(Br)c1
active: Potency (Es-2) 8.91 µM | Potency (PA-1) 4.47 µM | Potency (SKOV3) 8.91 µM | Potency (Tov-21-G) 10 µM
inactive: Potency (C33A) | Potency (CASKI)

N=c1nc2n(cc1F)C1OC(CO)C(O)C1O2 (centres undefined)
inactive: Potency (C33A) | Potency (CASKI) | Potency (HeLa) | Potency (Hek293T) | Potency (JEG-3) | Potency (Tov-21-G)
active: Potency (PA-1) 0.891 µM | Potency (Tov112D) 1.41 µM

CC[C@H](CO)Nc1nc(NCc2ccc(-c3ccccn3)cc2)c2ncn(C(C)C)c2n1
active: Potency (C33A) 1.26 µM | Potency (CASKI) 2.51 µM | Potency (Es-2) 0.794 µM | Potency (HeLa) 3.16 µM | Potency (PA-1) 1 µM | Potency (Tov112D) 1.78 µM

Cc1ccccc1-n1c([C@H](C)Nc2nc(N)nc3nc[nH]c23)nc2cccc(C)c2c1=O
inactive: Potency (C33A) | Potency (Hek293T) | Potency (OV90) | Potency (SKOV3) | Potency (Tov112D)
active: Potency (CASKI) 31.6 µM

CN(C)C/C=C/C(=O)Nc1cccc(C(=O)Nc2ccc(Nc3nccc(-c4cccnc4)n3)cc2)c1
active: Potency (C33A) 12.6 µM | Potency (CASKI) 7.08 µM | Potency (HeLa) 20 µM | Potency (OV90) 10 µM | Potency (Tov112D) 10 µM

O=C(O)C1CN(Cc2ccc(-c3nc4cc(Cc5ccccc5F)ccc4s3)c(F)c2)C1
inactive: activity change, negative = cytotoxicity (C33A) 7.49% [at 11.6 µM] | activity change, negative = cytotoxicity (Es-2) 0.907% [at 11.6 µM] | activity change, negative = cytotoxicity (HeLa) 11.8% [at 11.6 µM] | activity change, negative = cytotoxicity (Hek293T) 9.39% [at 11.6 µM] | activity change, negative = cytotoxicity (JEG-3) 9.86% [at 11.6 µM] | activity change, negative = cytotoxicity (OV90) 12.7% [at 11.6 µM] | activity change, negative = cytotoxicity (Tov-21-G) 0.219% [at 11.6 µM] | activity change, negative = cytotoxicity (Tov112D) 10.6% [at 11.6 µM]

c1ccc(-c2csc(N3CCOCC3)n2)cc1
inactive: Potency (C33A) | Potency (CASKI) | Potency (Es-2) | Potency (JEG-3) | Potency (OV90) | Potency (PA-1) | Potency (SKOV3) | Potency (Tov-21-G) | Potency (Tov112D)

Cc1cc(Nc2cc(N3CCN(C)CC3)nc(/C=C/c3ccccc3)n2)n[nH]1
active: Potency (C33A) 28.2 µM | Potency (CASKI) 3.55 µM | Potency (PA-1) 2.51 µM | Potency [1] 11.1 µM
inactive: Potency (Es-2)

O=C(Nc1ccc(Cl)cc1F)c1ccccc1O
inactive: Potency (JEG-3)
active: Potency (C33A) 14.1 µM | Potency (Es-2) 15.8 µM | Potency (Hek293T) 17.8 µM

C[C@@H]1COCCN1c1cc(C2(S(C)(=O)=O)CC2)nc(-c2cccc3[nH]ccc23)n1
active: Potency (C33A) 4.47 µM | Potency (Es-2) 3.16 µM | Potency (Hek293T) 7.94 µM | Potency (JEG-3) 7.08 µM | Potency (PA-1) 11.2 µM | Potency (SKOV3) 3.16 µM | Potency (Tov-21-G) 1.78 µM

FC(F)(F)c1ccc(Nc2nc(-c3c(C(F)(F)F)nc4ccccn34)cs2)cc1
active: Potency (C33A) 20 µM | Potency (Es-2) 2 µM | Potency (HeLa) 0.891 µM | Potency (PA-1) 1.26 µM | Potency (Tov112D) 0.708 µM
inactive: Potency (CASKI)

O=C(c1cccc(Cl)c1F)N1CCN(Cc2cccc(Nc3nccs3)n2)CC1
inactive: Potency (C33A) | Potency (Es-2) | Potency (JEG-3) | Potency (OV90)
active: Potency (HeLa) 1 µM | Potency (Tov112D) 0.891 µM

CC(C)c1cc(CNc2nc(Nc3cc(C4CC4)[nH]n3)cc(N3CCN(C)CC3)n2)on1
active: Potency (CAOV3) 0.282 µM | Potency (CASKI) 2.82 µM | Potency (Es-2) 7.94 µM | Potency (HeLa) 0.251 µM | Potency (Hek293T) 2 µM | Potency (OV90) 3.16 µM | Potency (PA-1) 0.398 µM | Potency (SKOV3) 1 µM | Potency (Tov112D) 5.01 µM | Potency [1] 1.98 µM
inactive: activity change, negative = inhibition ([1]; Viability, at 45.9 µM (top of the series)) 6.65%
